Rtt109 HAT inh: inhibitors of Candida albicans Rtt109/Vps75 histone acetyltransferase; Q5AAJ8; purified Rtt109/Vps75, ThioGlo CoA-SH fluorescence, 4 h; inhibition, % at 34.9 µM; 0.16% of 330,000 active;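 active means inhibition of at least 50% in every replicate; inconclusive means best replicate reaches 50% inhibition but some replicates fall short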
esBAF inh: SWI/SNF esBAF complex inhibition; mouse ES cells, Bmi1-luciferase knock-in reporter, 24 h; 100% = twice the neutral-well signal; reporter increase, % at 12.5 µM; 2% of 350,000 active; in the data active means activation above about 40%; inconclusive means no clear call, values can overlap the other calls;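 further: 0% = median of the plate's neutral control wells and 100% = double that signal; a rise in the Bmi1 reporter signal indicates esBAF inhibition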
Dyrk1A ADPGlo: inhibitors of rat Dyrk1A kinase; 0.43% of 310,000 active; ADP-Glo luminescence, NFATc1 peptide; AID 504441; inhibition, % at 12.5 µM; Q63470; in the data active means inhibition above about 50%;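 further: plate controls were vehicle with enzyme for no effect and no enzyme for full effect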
CDK5 p35 inh: CDK5/p35 (human) kinase inhibition; inhibition, % at 10 µM; Recombinant CDK5/p35, ADP-Glo luminescence, 60 min; 0.01% of 330,000 active; Q00535+Q15078;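 active means highest replicate inhibition of at least 50% and at least 75% of replicates reaching 50%; inconclusive means only one of the two criteria met; inactive means both criteria failed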;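 further: plate controls were DMSO neutral control for no effect and GW8510 at 10 µM for full effect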
Target sequence (Q00535 whole entry, looked up): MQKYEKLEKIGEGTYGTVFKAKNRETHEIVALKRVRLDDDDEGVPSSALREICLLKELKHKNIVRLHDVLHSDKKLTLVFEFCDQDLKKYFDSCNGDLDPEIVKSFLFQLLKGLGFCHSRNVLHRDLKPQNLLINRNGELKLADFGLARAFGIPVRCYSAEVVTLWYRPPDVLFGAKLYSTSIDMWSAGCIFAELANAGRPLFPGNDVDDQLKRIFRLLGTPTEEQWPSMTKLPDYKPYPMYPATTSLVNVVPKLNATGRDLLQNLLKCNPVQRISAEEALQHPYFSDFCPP
Target sequence (Q15078 whole entry, looked up): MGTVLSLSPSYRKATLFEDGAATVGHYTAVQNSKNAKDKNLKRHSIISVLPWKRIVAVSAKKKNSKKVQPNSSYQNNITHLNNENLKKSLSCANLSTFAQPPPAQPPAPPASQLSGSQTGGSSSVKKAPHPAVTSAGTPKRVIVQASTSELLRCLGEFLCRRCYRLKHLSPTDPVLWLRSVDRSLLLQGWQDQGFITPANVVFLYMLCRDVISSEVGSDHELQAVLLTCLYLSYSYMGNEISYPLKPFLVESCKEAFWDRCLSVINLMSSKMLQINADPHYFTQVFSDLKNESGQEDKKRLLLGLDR
dFosB activator: enhances mouse delta FosB homodimer DNA binding | purified delta FosB, TAMRA-CDK5 oligo fluorescence polarization; percent of positive-control signal above neutral wells | activation, % at 25 µM | 0.99% of 340,000 active | AID 493131;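 active means mean activation above about 17%, with every replicate also reaching it, limit read from the data, passing the limit was not always enough; inconclusive means only one of the two conditions met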
SMARCA2 activ: SMARCA2 function activation, primary screen; MG213 cells, MMTV-luciferase reporter, dexamethasone, overnight; activation, % at 9.1 µM; 1% of 370,000 active; AID 652017; in the data active means activation above about 7.8%;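 further: 0% = vehicle wells and 100% = reference activator wells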
The depositor's hits bear a star; ? = inconclusive; . = no result shown. Only some compounds are listed: those with a hit (about 3.2% of all), similar ones and a draw of the others.

SMILES | Rtt109 HAT inh | esBAF inh | Dyrk1A ADPGlo | CDK5 p35 inh | dFosB activator | SMARCA2 activ
O=C(CCSc1ccc(Cl)cc1)N1CCOCC1 | -19.3 | 42.0* | 6.3 | 0.0 | -0.2 | 1.3
Cc1ccccc1C(=O)Nc1nc(-c2cccnc2)cs1 | 4.7 | 6.4 | 7.6 | -2.4 | 7.5 | -1.9
NC(=O)c1c(NC(=O)c2ccco2)sc2c1CCC2 | 4.8 | 103.1* | -12.8 | 0.8 | -4.4 | 2.5
CCOC(=O)C1(Cc2ccccc2)CCCN(C(=O)c2cnn(CC)c2)C1 (centres undefined) | -5.0 | 65.2* | 6.6 | 2.0 | -4.8 | 3.8
CC(C)OC(=O)CSc1nnnn1-c1ccc2c(c1)OCCO2 | -4.4 | 68.5* | . | -0.2 | -3.9 | 0.6
Cc1nn2c(-c3ccncc3)nnc2c2ccccc12 | -0.4 | . | 17.1 | 0.2 | 5.7 | 1.2
CC(=O)Nc1ccn(-c2ccccc2)n1 | 14.5 | 27.1 | -5.2 | -0.6 | -8.4 | -0.8
CCOC(=O)c1ccc(-c2nnc(-c3ccc(Cl)cc3Cl)o2)cc1 | 3.4 | 44.6* | 2.2 | 1.1 | -1.9 | -0.2
O=C(NCC1CC1(Cl)Cl)Nc1ccc(Cl)c(Cl)c1 (centres undefined) | 15.3 | 31.8 | 9.5 | -0.9 | -4.6 | -1.4
COc1ccc(/C=N/Nc2nc(C)nc(N)n2)cc1 | -2.3 | 54.9* | 4.3 | 1.3 | 2.7 | 3.0
Cc1noc(C)c1NC(=O)N(C)C[C@H]1OCCCC[C@@H](C)Oc2ccc(NC(=O)c3ccncc3)cc2C(=O)N([C@H](C)CO)C[C@H]1C | . | -0.1 | . | . | . | .
O=C(COC(=O)c1cc(=O)[nH]c2ccccc12)Nc1nccs1 | -1.3 | -3.9 | 4.7 | 0.3 | ? | 1.9
COc1ccc(-c2csc(NC(=O)c3ccco3)n2)cc1 | 4.4 | 64.5* | 31.0 | 0.7 | -5.2 | -4.9
C[C@@H]1CN([C@@H](C)CO)C(=O)c2cccc(NS(=O)(=O)c3cn(C)cn3)c2O[C@@H]1CN(C)S(=O)(=O)c1cccs1 | . | 0.2 | . | . | . | .
CC(CC(=O)Nc1nc2ccccc2[nH]1)n1ccnc1 (centres undefined) | 3.4 | -6.3 | . | 0.6 | -4.6 | -1.7
COc1cc(C)nc(Oc2ccc(OCc3ccccc3)nn2)n1 | -3.4 | . | 1.2 | 1.4 | 2.8 | 0.5
O=C(Nc1ccc(F)cc1)c1c(Cl)nc2ccccn12 | -9.0 | 50.3* | 3.4 | 0.8 | -11.9 | 0.5
CNc1cccc(-c2ccc(C(C)=O)s2)n1 | . | 52.7* | . | . | . | 3.2
CCN1CCN(c2ccc(S(=O)(=O)N3CCCCC3)cc2NC(=O)c2cccc(C(F)(F)F)c2)CC1 | 14.9 | . | 4.7 | -1.0 | 20.9* | -0.5
O=C(Nc1ccccc1)N(O)c1ccc(Cl)cc1 | -1.5 | 68.4* | 4.7 | 0.0 | 5.6 | 2.8
CC(=O)N(C)C[C@@H]1Oc2ncc(-c3ccccc3C)cc2C(=O)N([C@H](C)CO)C[C@H]1C | . | 6.4 | . | . | . | .
Cc1ccc(Nc2ncnc3c2oc2ccccc23)cc1 | -5.8 | 47.0* | 2.5 | 0.8 | 4.1 | 2.2
CN1C[C@@H](O)COC[C@H]2O[C@H](CC(=O)N3CCN(c4ccccc4)CC3)CC[C@@H]21 | . | 5.0 | . | . | . | .
Cc1ccc(N2C(=O)c3ccccc3C2=O)cc1C | 4.7 | 35.5 | 2.9 | 3.0 | 1.2 | 2.7
N=c1n(CCN2CCCCC2)c2ccccc2n1CC(O)c1ccc(Cl)c(Cl)c1 (centres undefined) | 57.9* | 0.0 | . | 0.9 | -7.8 | 1.4
SMILES | Rtt109 HAT inh | esBAF inh | Dyrk1A ADPGlo | CDK5 p35 inh | dFosB activator | SMARCA2 activ
O=C(NC(=S)NCc1ccccc1)c1ccc(Br)o1 | 1.1 | -1.7 | 9.0 | -2.7 | 0.9 | -1.7
CN(C)c1ccc(NC(=O)Nc2ccc3snnc3c2)cc1 | -6.3 | 68.7* | -1.3 | 0.6 | -6.5 | 3.3
c1ccc(Sc2ncnc3c2oc2ccccc23)cc1 | 7.8 | 70.6* | -2.1 | -0.4 | -0.3 | .
CC(=O)Nc1ccc2nc(-c3cccn3C)[nH]c2c1 | -1.9 | 51.2* | 9.0 | -3.2 | 1.1 | 4.1
COC(=O)C[C@H]1CC[C@H]2[C@@H](COC[C@@H](O)CN2C(=O)Nc2cccc(F)c2)O1 | . | 49.8* | . | . | . | .
Cc1ccc(NC(=S)NC(=O)C2CCCCC2)c(Br)c1 | -6.4 | 62.8* | . | -5.2 | -11.3 | 1.0
O=C(CSc1ccccc1)Nc1ccc2sccc2c1 | -6.5 | 9.9 | 5.8 | 0.2 | -5.0 | 5.5
Cc1ccc(C)c(NC(=O)C(OC(=O)c2cc[n+]([O-])cc2)c2ccccc2)c1 (centres undefined) | -10.3 | -1.3 | -6.5 | 1.1 | -3.1 | -1.6
CCCCCCCCCCn1c2c(c(=N)c3c1CCC3)CCC2 | 76.5* | -50.1 | -5.3 | 0.5 | -6.2 | -10.7
Cc1cc(C(=O)C(C)Sc2cccc[n+]2[O-])c(C)n1-c1ccc(Cl)cc1 (centres undefined) | 6.9 | 61.9* | 0.9 | 2.8 | -7.3 | -3.0
COc1cc(NC(=O)COc2c(C)cc(C)cc2[N+](=O)[O-])c(OC)cc1Cl | 51.6* | . | -1.2 | 1.3 | -3.7 | 0.2
C[C@@H]1CN([C@H](C)CO)C(=O)c2cccc(NC(=O)Nc3ccc(C(F)(F)F)cc3)c2O[C@@H]1CN(C)S(=O)(=O)c1ccc(F)cc1 | . | 19.3 | . | . | . | .
O=C(/C=C/c1ccc(OC(F)F)cc1)Nc1cccc(S(=O)(=O)NC2=NCCCCC2)c1 | 38.9 | 53.6* | 7.2 | 0.8 | -17.6 | -0.5
COc1ccc(NC(=O)c2ccc(C)cc2)cc1 | -9.3 | -29.7 | 1.9 | 1.3 | 1.6 | 2.2
O=C(Nc1ccccc1-c1ccccc1)c1ccc(=O)[nH]n1 | 0.6 | 43.5* | 16.0 | 2.4 | -9.9 | 1.4
CC(=O)c1ccc(Nc2nc(C)cc(C)n2)cc1 | 3.3 | 50.1* | 9.6 | -2.6 | 3.1 | 7.2
CCCN1[C@@H]2c3ccc(-c4ccc(F)cc4)c(=O)n3C[C@@H]2[C@@H](CO)[C@@H]1C(=O)OC | . | -1.5 | . | . | . | .
Cc1ccc(COc2ccc(/C=N/O)cc2)cc1 | -0.1 | . | -5.0 | -0.8 | 0.4 | 5.2
Cc1cccc(S(=O)(=O)N2CC[C@@H]3[C@H](CO)N(C)c4ccc(-c5ccc(C#N)cc5)cc4[C@@H]32)c1 | . | -3.3 | . | . | . | .
O=C(Cn1cc2c(n1)CCCC2)Nc1cc(-c2cccc(Cl)c2)no1 | -0.9 | 50.6* | 1.9 | -0.3 | -15.6 | -0.5
Nc1nc2ccccc2cc1-c1cccs1 | 10.7 | ? | 38.0 | 2.5 | -2.9 | 3.8
O=C(COC(=O)c1cc(=O)[nH]c2ccccc12)NC1CCCCCCC1 | -9.4 | . | -3.4 | 0.7 | -11.2 | -2.0
Cc1nc2ccccn2c1C(=O)/C=C/c1ccc(F)cc1 | 8.0 | 100.4* | 7.6 | 1.1 | -32.7 | 2.7
Clc1cccc(CSc2ncnc3c2ncn3C2CCCCO2)c1 (centres undefined) | 1.2 | 75.9* | -2.8 | 0.1 | -10.9 | 0.0
CO[C@@H]1CN(C)C(=O)c2ccc(NC(=O)C3CCCC3)cc2OC[C@@H](C)N(CCC(F)(F)F)C[C@H]1C | . | 3.3 | . | . | . | .
